Out of some 53,000 sequences screened, about 3,700 (7%) were called active.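 How the source made its calls: active means gene knockdowns whose robust z-score for IL-1 alpha signal is at least 2 or at most -2, so actives lie on both sides; inactive means the rest.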 Shown is part of a subset that was picked to be rich in actives.
Assay: Components of the Cytosolic LPS Sensing Pathway: Gene Identification via Genome-wide siRNA Screen;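 further: robust z of the log signal after scaling to non-targeting control siRNA wells of the plate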
Settings: RAW264.7 macrophages, IL-1a HTRF, actives lie on both sides, screened at 100 nM (by protocol), cells primed 5 h with Pam3CSK4 first
Summary of the method: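 Cells (RAW264.7, 1×10^4 per well) were transfected with siRNA at 100 nM and cultured 48h at 37 degrees C. Pam3CSK4 was added for 5 hours; LipidA transfection followed for 24 hour. IL-1a was then measured by HTRF.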

Sequence	z-score
GGUAAACAUUGCUACUUUGTT against Mpdz	0.935 (inactive)
CGACGUAUCCGUUCUAUAATT against Eif2s1	-1.05 (inactive)
GCCAACUAGAAAACAACUGTT against Pdzd11	1.6 (inactive)
GCCCACAGUCAUUAAACUATT against Nipal4	0.723 (inactive)
GGCAGAAGAACUUUUCCAGTT against Capsl	0.874 (inactive)
GAACUCUCUCUUCAUCUGGTT against Cd300ld3	2.18 (active)
GGAGCACAGUCUCAUGAAUTT against A130014H13Rik	-1.44 (inactive)
GGUUGAAACGAGUUUUGAATT against Zbtb5	0.00556 (inactive)
GCCUCCAGUAUCAUAAUUGTT against Antxr2	1.26 (inactive)
GGAUGUCCUUGACUUUAAATT against Atp6v0a4	0.704 (inactive)
GCAGGUUAAGUAGCUGACATT against Dync1li2	-2.37 (active)
GGUCUCUUUCAUGCUCGCATT against Agr3	3.06 (active)
GGCCAUCACUAAAUAAUGGTT against Ctdspl2	-0.123 (inactive)
CCGUCGUCCUAGAAAAACCTT against Nsun7	-1.18 (inactive)
GGGUAUUCCUUCCAACACCTT against Lrrc4	-2.14 (active)
GCGGAUUUACACCUUAUCUTT against Bpi	-1.15 (inactive)
GCCAUGUUUAAGCAAUUGUTT against Vsx1	-0.575 (inactive)
GCCAACGAAAAAUGACCUCTT against Wnt2	-0.046 (inactive)
GGGCUAGCCUAGAUAAAAATT against Sltm	-1.38 (inactive)
GGCUACCUUCUACCUAAGGTT against Cyp2g1	1.42 (inactive)
GCAUUAGUCAUUGUUAACGTT against Hsd17b4	0.653 (inactive)
GGAUUACACACCUACGAUCTT against Taf10	-1.63 (inactive)
GGACCCAGCAGUCAAGAUATT against 9930038B18Rik	0.0416 (inactive)

Sequence	z-score
GGUAAUUAAUUCAAAGCAGTT against St8sia4	-0.851 (inactive)
GGAAUUCACAUUUGACUGUTT against Irx3os	0.31 (inactive)
GGUGAAGUUGAAUGGAAGUTT against Crebzf	-0.9 (inactive)
GGUUACAGAAGAAUUAGAATT against Ift57	9.9e-05 (inactive)
GGAGGAAGAAACAACAAUGTT against Calhm5	0.76 (inactive)
CGGACUUGUUUUUUAGUCUTT against Tnrc18	0.164 (inactive)
GCUGUCCUGCCGUAAUAGATT against Oma1	-0.619 (inactive)
GGACAAAAGGCAAUCUACATT against Mettl18	2.8 (active)
GGCACUGCCAUUAACAAAATT against Nrip1	0.0122 (inactive)
GGACCAUCAGAGGAGAACUTT against Cuedc2	-2.09 (active)
CCACUAAGUCCCAUGCUAGTT against Glycam1	0.188 (inactive)
GGCGAACAGAGAGAGUUAGTT against 4921524J17Rik	0.677 (inactive)
GCAAGUUCGAAUCCUCCGUTT against Dach2	4.72 (active)
CCAUGGUUACCGUGUACUATT against Olfr1513	-0.312 (inactive)
CGUCGUGGUUGGUAUGUAATT against Sacs	-1.18 (inactive)
GGCAAAAGAACAAGAAACUTT against Orc1	-2.09 (active)
GGGAGUUCCAAUCAUUCUUTT against 2200002J24Rik	0.667 (inactive)
GCCCUUAGAGAGAAUUUAUTT against Lmo2	0.63 (inactive)
GGAAUAUCUGAUAUCAGUATT against Mdga2	0.0727 (inactive)
GCGGGACUGACCUCUUAAUTT against Guk1	-0.244 (inactive)
GCUUUACGAUACUCCAUAUTT against Shd	-0.506 (inactive)
GGUGCUCUCAGGAAAGUUGTT against Olfr1157	0.82 (inactive)
GGAUCUUCUACACAGUAAATT against Ppp2r3d	-0.0431 (inactive)

Sequence	z-score
GGUUGGCUUCAAAAAUAUGTT against Psmb1	-1.04 (inactive)
GGCAAAUAAAUUCAGCAAGTT against Pum3	-0.0642 (inactive)
GCUAAAAAUGGUUGUGUGATT against Six3os1	-1.62 (inactive)
CCUAAGGCAAUCCCUAUUGTT against Gprasp1	-0.424 (inactive)
GGCCUAUCAAAAUUCAGUUTT against Rbm7	1.17 (inactive)
GCUUAUAGAAAACCAGUAATT against Foxd1	0.317 (inactive)
GCAACAUUAGGAUUUAUAGTT against Gask1b	0.0376 (inactive)
GGCAUUUAAAACUCAUUGUTT against G6pdx	-1.47 (inactive)
GCUUUGAGCAGCUAGGUUATT against Tpcn2	3.78 (active)
CGCGUGAUUGAUGUUUUACTT against Atxn10	0.793 (inactive)
CGAGUUCAAACCGUCCUCUTT against Sdhc	0.105 (inactive)
GCUUCUAGGGACCUAUUAATT against Dhx30	-0.0854 (inactive)
GCCCUGAACUACCUAGAAATT against Alg5	1.58 (inactive)
GGCAGAUGAUCCCGGGAUUTT against Clvs1	0.545 (inactive)
GGAAUAGUGAAGGUACUUUTT against Cer1	2.4 (active)
GGUCACAGCAAGUUAAUAATT against Ranbp9	-2.1 (active)
GCCACACCAAUAGAAGUGUTT against Csnk1g3	-2.42 (active)
CGUGGUUCCUCUUUGGUGUTT against Kcnj10	-0.217 (inactive)
GGCACUUCAAGGAGUUUUUTT against Lig4	3.25 (active)
CCCUGCUCUCACUUGUUUATT against Olfr643	-0.446 (inactive)
GGAAGUGGAAAAAGUUUAGTT against Brip1	0.442 (inactive)
GGGAAGAACUUCAAGCUUGTT against Ptk2b	0.668 (inactive)

Source: PubChem BioAssay AID1508600 (Functional Genomics Laboratory (NCATS/FGL), 2020)
